Screening results from PubChem BioAssay.
CDC25B CDK2 inh: human CDC25B-CDK2/CyclinA binding inhibition; P30305+P24941; 94,000 tested, 0.72% active; z-score (no concentration beside the values); HTRF CDC25B-CDK2/CyclinA binding, anti-His/anti-Flag; hits give high values; AID 1259370; in the data active = z-score above about 3.2
TAR Tat displ: HIV-1 TAR-Tat binding disruption. z-score (concentration not given with the values). 100,000 tested, 0.6% active. HIV-1 TAR RNA, Tat peptide displacement FRET; hits give high values; active = z-score of 3 or more in at least 2 runs
Active calls of the source: *; nt = no result given; ! = not confirmed by another sample. Sampled rows, rich in hits. Any-hit rate of the full collection: about 0.9%.

SMILES | CDC25B CDK2 inh | TAR Tat displ
O=C(O)CCCC(=O)Nc1cccc2cccnc12 | -0.19 | 1.4
COc1cccc(Nc2cc(N3CCN(C)CC3)c3noc4c3c2C(=O)c2ccccc2-4)c1 | 11* | 0.5
CCOC(=O)c1sc(=S)n(-c2ccc(OC)cc2)c1N | 17* | 1.1
CCOCCCNc1cc(N2CCC(C)CC2)c2noc3c2c1C(=O)c1ccccc1-3 | -1.3 | 2.1
COc1ccc(Br)cc1C1CC(=O)N2CN(c3ccccc3F)CSC2=C1C#N (centres undefined) | 0.3 | 0.18
Cc1nc2ccccc2c2c1C(=O)N(CC1CCCO1)C2=O (centres undefined) | 7.4* | 0.78
Cc1ccc(-n2cc3c(c2-c2ccc(Br)cc2)c(=O)n(C)c(=O)n3C)cc1 | -1.6 | -0.23
Cc1ccc2c(c1)-c1cc(C)nn1C(c1cc(C)ccc1O)N2 (centres undefined) | 1.4 | 2.2
O=C(Nc1ccc2c(c1)CCC2)C1CCCN(c2cnccn2)C1 (centres undefined) | -1.5 | -1
CCOC(=O)c1nc2ccccc2n(C(C)=O)c1=O | 19* | 0.02
Cc1cc2nc(CSc3nnc(NC(=O)c4ccccc4Cl)s3)cc(=O)n2o1 | nt | 0.65
COc1cccc(C2NC(=O)c3c(sc4c3CCN(C)C4)N2)c1OC (centres undefined) | -0.33 | -1.8
CN1CCN(c2nc(NCCCN3CCOCC3)nc3c2cnn3C)CC1 | nt | -0.66
CCN1C(=O)c2cc(C(=O)NCc3ccco3)nn2CC1(C)C(=O)NC1CCCC1 (centres undefined) | nt | -0.68
Cc1ccc(C)n1-c1ccc(Br)cc1C(=O)O | -0.62 | 19*
O=C1c2ccccc2-c2onc3c(N4CCN(C(=O)c5ccco5)CC4)cc(NCCO)c1c23 | 0.78 | 7.4*
O=C(NC1CCCCC1)c1ccc(Cn2nc(N3CCN(c4ccc(F)cc4)CC3)ccc2=O)o1 | nt | 1.7
CCOC(=O)C1=C(C)NC2=C(C(=O)CC(C)(C)C2)C1c1ccc(SC)cc1 (centres undefined) | -0.19 | 0.02
COc1ccc(Br)cc1C1CC(=O)N2CN(c3ccccc3)CSC2=C1C#N (centres undefined) | 7.6* | -1.9
COc1ccc(NC(=O)CSc2ccsc2[N+](=O)[O-])cc1Cl | 3 | 10*
O=C(O)c1cc(N2C(=O)c3c(Cl)c(Cl)c(Cl)c(Cl)c3C2=O)ccc1Cl | 8.6* | nt
CC(=O)Oc1cccc(C2OC(c3cccc(Br)c3)=NN2C(C)=O)c1OC(C)=O (centres undefined) | nt | 0.65
CCn1nc(C)c(CNC(=O)Nc2cccc(Br)c2)c1C | nt | 0.22
CN(C(=O)CSc1nc(-c2ccc3c(c2)OCO3)nc2cc(=O)[nH]n12)c1ccccc1 | nt | 2.8
Cc1ccc(-c2cc3c4c(C)n(C5CCCCC5)c(C)c4c(C)nn3c2)o1 | -0.58 | 17*
SMILES | CDC25B CDK2 inh | TAR Tat displ
COCCNC(=O)Nc1ccc2nc3c4ccccc4c4ccccc4c3nc2c1 | 20* | nt
Nc1ccccc1SC/C=C/CSc1ccccc1N | 15* | nt
COc1ccc2nc(NC(=O)C3CCCCC3)sc2c1 | -0.77 | nt
COc1ccc(Cl)cc1NC(=O)CSc1nncn2c1cc1occc12 | nt | -14
O=C(CSc1nc2ccccc2c(=O)[nH]1)NC1CCCC1 | nt | 3.2
CN(C)CCCNc1cc(N2CCCC2)c2noc3c2c1C(=O)c1ccccc1-3 | 1.9 | 8.8*
O=C(NCCCN1CCOCC1)C1c2ccccc2C(=O)N(C2CCCC2)C1c1cccs1 (centres undefined) | nt | -0.9
O=C1Nc2ccc(S(=O)(=O)NCc3ccccc3)cc2C1=O | nt | 6.2*
O=C(c1cccs1)N1c2nc(-c3cccnc3)nn2C2(CCCCC2)[C@@H]2CCCC[C@@H]21 | 0.41 | 0.38
COc1ccc(Nc2ncnc3sc(C(=O)O)c(C)c23)c(OC)c1 | nt | 2.3
Cc1ccc(-c2cn3cccnc3n2)cc1NC(=O)c1cc(Br)ccc1Cl | -0.12 | nt
COc1ccc(NC(=O)c2sc(=S)n3c2[nH]c(=O)c2ccccc23)cc1OC | nt | 3.6
O=C(Nc1c(C(=O)N2CCCC2)oc2ccccc12)C1CC1 | nt | 0.21
O=S(=O)(c1cccc(C(F)(F)F)c1)N(Cc1ccc2c(c1)OCO2)c1ccc(F)cc1 | -0.02 | nt
CCC(C)N1C(=O)c2cc3occc3n2CC1(C)C(=O)NC1CCC(C)CC1 (centres undefined) | nt | 5.3
COc1ccccc1-n1cnc2cc(NCc3ccncc3)ccc21 | 13* | 0.48
Cc1ccc(C2CC(=O)NC3=C2C(=O)CC(C)(C)C3)cc1Br (centres undefined) | -0.83 | -5.4
CCOC(=O)/C=C/C(=O)O | -0.92 | nt
COc1cc(OC)c(NC(=O)Nc2sc3nc4n(c(=O)c3c2C)CCC(C)CC4)cc1Cl (centres undefined) | 11* | 0.31
O=C(CSC1=NCCS1)Nc1ccc(S(=O)(=O)Nc2nccs2)cc1 | -2.7 | nt
Cc1nc(N2CCCCC2)cc(N2CCN(S(=O)(=O)c3cccc(F)c3)CC2)n1 | -0.43 | 0.41
NC[C@H](O)c1ccc(O)c(O)c1 | 5.9* | 27*
COc1ccc(C2C(C(=O)OC(C)C)=C(C)NC3=C2C(=O)CCC3)cc1 (centres undefined) | -0.83 | 1.9
N#CC1=C2SCN(C3CCCC3)CN2C(=O)CC1c1ccc(Cl)cc1 (centres undefined) | 0.82 | 0.27
C=C1c2cccc(O)c2C(O)=C2C(=O)[C@]3(O)C(O)=C(C(N)=O)C(=O)[C@@H](N(C)C)[C@@H]3[C@@H](O)[C@H]12 | nt | 16*
SMILES | CDC25B CDK2 inh | TAR Tat displ
O=C(CSc1nc2ncccc2[nH]1)N1CCc2ccccc2C1 | 15* | 1.7
Oc1ccc2ccccc2c1CN1CCN(Cc2ccccc2)CC1 | -8.1 | nt
O=C(O)c1cc2ncc(Br)cn2n1 | nt | 18*
O=C(O)c1cc(-c2ccco2)nc2ccccc12 | nt | 24*
O=C(Nc1ccc2c(c1)C(=O)OC2)NC1CCCCC1 | -1.5 | 0.68
COc1ccc(S(=O)(=O)c2c(C(=O)c3ccc(C)cc3)cnc3cc4c(cc23)OCO4)cc1 | 0.07 | -0.24
Cc1cc(C)n2c(n1)nc1ccccc12 | -2.1 | nt
CCC(C)NC(=O)C1CCCN(S(=O)(=O)c2c(C)noc2/C=C/c2cccs2)C1 (centres undefined) | 0.21 | 0.68
O=C1CCCC(O)=C1Br | -3.6 | nt
Cc1c(C(=O)O)sc2ncnc(Nc3ccc(F)cc3)c12 | nt | 25*
O=C(CCCN1C(=O)CSc2ncccc21)NCC1CCCO1 (centres undefined) | 0.27 | 0.2
COc1ccc(-c2nnc3c4cc5c(cc4n(Cc4ccccc4)cc2-3)OCCO5)cc1 | -0.78 | -0.71
Cc1ccc(-c2ccc(=O)n(CC(=O)OC(C)C)n2)cc1S(=O)(=O)N1CCOCC1 | -1.6 | -0.97
Cc1nn(-c2nc3ccccc3o2)c2c1C(c1ccc(Cl)cc1)CC(=O)N2 (centres undefined) | nt | 0.78
CCOC(=O)N1CCc2c(sc(N)c2C#N)C1 | 5.7* | nt
